Results filed as inconclusive are left out. The source made the active and inactive calls. Unless noted, calls follow the shape of the full dose curve.
How the values were obtained:
[1] = Nuclear factor erythroid 2-related factor 2/antioxidant responsive element (Nrf2/ARE) small molecule agonists: qHTS cell viability counter screen in human keratinocytes (AID 1919968; active = well fitted curve in the direction sought with a large enough effect in the repeat runs; an effect the other way counts as inactive or inconclusive; also: nearly all actives have a fitted effect of over 55% in size; also: potency is read from the fitted curve at half-maximal effect)
How it was run: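 Cytotoxicity was multiplexed with the Nrf2/ARE luciferase assay in the same wells. Stably transfected HaCaT keratinocytes were treated with test compounds for 23 h at 37 C. Cell viability was then measured by CellTiter-Fluor fluorescence.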

[2] = Nuclear factor erythroid 2-related factor 2/antioxidant responsive element (Nrf2/ARE) small molecule agonists: luciferase reporter gene qHTS assay in human keratinocytes (AID 1919969); also: nearly all actives have a fitted effect of over 35% in size; also: potency is read from the fitted curve at half-maximal effect
[3] = target: Gonadotropin-releasing hormone receptor (Homo sapiens) (UniProt P30968); assay: Human gonadotropin-releasing hormone receptor (GnRHR) small molecule agonists, calcium flux assay in GnRHR-HEK293 cells (AID 1920063); also: nearly all actives have a fitted effect of over 35% in size; also: potency is read from the fitted curve at half-maximal effect
Sequence of Gonadotropin-releasing hormone receptor (Homo sapiens) (P30968 whole entry, looked up): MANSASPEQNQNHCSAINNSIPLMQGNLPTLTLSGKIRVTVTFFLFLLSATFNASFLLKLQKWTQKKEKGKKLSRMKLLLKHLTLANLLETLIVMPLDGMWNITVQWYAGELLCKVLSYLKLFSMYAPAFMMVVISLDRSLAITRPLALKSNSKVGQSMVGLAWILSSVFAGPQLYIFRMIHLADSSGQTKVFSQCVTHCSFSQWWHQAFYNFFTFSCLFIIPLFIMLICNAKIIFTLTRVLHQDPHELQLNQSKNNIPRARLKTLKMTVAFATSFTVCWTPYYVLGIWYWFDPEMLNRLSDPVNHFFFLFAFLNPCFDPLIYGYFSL
How it was run: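 Agonist activity was measured as intracellular calcium flux in HEK293 cells engineered to stably express human GnRHR. After dye loading for 1 hour at 37 C, compounds in DMSO were added and fluorescence was followed for 3 minutes.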

[4] = target: KiSS-1 receptor (Homo sapiens) (UniProt Q969F8); assay: Human kisspeptin (KISS1R) small molecule agonists, calcium flux assay in KISS1R-HEK293 cells (AID 1920064; active = well fitted curve in the direction sought with a large enough effect in the repeat runs; an effect the other way counts as inactive or inconclusive)
Sequence of KiSS-1 receptor (Homo sapiens) (Q969F8 whole entry, looked up): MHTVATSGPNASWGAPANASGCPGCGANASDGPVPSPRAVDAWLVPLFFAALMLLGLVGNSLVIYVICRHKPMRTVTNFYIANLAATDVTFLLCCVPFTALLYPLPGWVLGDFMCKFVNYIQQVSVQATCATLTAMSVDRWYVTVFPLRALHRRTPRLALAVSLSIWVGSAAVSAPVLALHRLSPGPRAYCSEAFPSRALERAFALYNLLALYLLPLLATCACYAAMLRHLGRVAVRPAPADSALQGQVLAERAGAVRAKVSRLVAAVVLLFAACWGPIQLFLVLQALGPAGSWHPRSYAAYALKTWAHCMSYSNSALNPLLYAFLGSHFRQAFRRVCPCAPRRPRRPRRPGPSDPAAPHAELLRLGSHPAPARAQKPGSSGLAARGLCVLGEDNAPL
How it was run: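 Agonist activity is monitored as intracellular calcium rise in engineered HEK293 cells carrying human KISS1R. Cells are dye-loaded for 1 h at 37 C before compound addition, and fluorescence is recorded for 3 min.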

[5] = p53 small molecule agonists, cell-based qHTS assay with human liver microsomes: qHTS cell viability counter screen (AID 1963579); also: nearly all actives have a fitted effect of over 45% in size; also: potency is read from the fitted curve at half-maximal effect
How it was run: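 After the 460/530 nm beta-lactamase read, CellTiter-Glo was added to the same wells and luminescence measured after 30 min at room temperature, giving viability of p53RE-bla cells treated 16 h with compounds plus microsomes and NADPH.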

[6] = p53 small molecule agonists, cell-based qHTS assay with rat liver microsomes: qHTS cell viability counter screen (AID 1963580); also: nearly all actives have a fitted effect of over 45% in size; also: potency is read from the fitted curve at half-maximal effect
How it was run: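 Luminescent ATP readout (CellTiter-Glo, 30 min at room temperature) reports viability of p53RE-bla HCT-116 cells after 16 h at 37 C with test compounds under metabolic activation by rat liver microsomes and NADPH at 0.5 mg/mL final each.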

[7] = target: 5-hydroxytryptamine receptor 2A (Homo sapiens) (UniProt P28223); assay: 5-hydroxytryptamine receptor 2A (HTR2A) small molecule antagonists, cell-based qHTS assay (AID 1963586); also: nearly all actives have a fitted effect of over 45% in size
Sequence of 5-hydroxytryptamine receptor 2A (Homo sapiens) (P28223 whole entry, looked up): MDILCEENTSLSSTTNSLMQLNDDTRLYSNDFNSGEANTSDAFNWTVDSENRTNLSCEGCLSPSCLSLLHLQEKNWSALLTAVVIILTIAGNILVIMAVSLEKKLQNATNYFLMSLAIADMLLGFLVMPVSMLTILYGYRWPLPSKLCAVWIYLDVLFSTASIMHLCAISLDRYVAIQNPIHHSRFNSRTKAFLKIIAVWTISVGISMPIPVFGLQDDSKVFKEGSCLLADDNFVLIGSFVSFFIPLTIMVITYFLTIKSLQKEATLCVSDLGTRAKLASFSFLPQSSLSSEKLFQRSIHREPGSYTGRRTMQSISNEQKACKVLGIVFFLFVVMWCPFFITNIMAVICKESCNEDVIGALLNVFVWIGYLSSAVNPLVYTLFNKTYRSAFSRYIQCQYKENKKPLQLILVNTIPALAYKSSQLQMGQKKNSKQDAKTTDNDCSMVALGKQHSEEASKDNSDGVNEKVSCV
How it was run: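 CHO cells stably expressing human HTR2A were plated for 18 h at 37 C, then loaded with calcium dye for 1 h. Compounds were preincubated 5 min at room temperature before DOI (4 nM solution) was added. Kinetic fluorescence was read for 3 min.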

[8] = target: 5-hydroxytryptamine receptor 2A (Homo sapiens) (UniProt P28223); assay: 5-hydroxytryptamine receptor 2A (HTR2A) small molecule agonists, cell-based qHTS assay (AID 1963587); also: nearly all actives have a fitted effect of over 30% in size; also: potency is read from the fitted curve at half-maximal effect
How it was run: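 HTR2A-CHO cells, plated 18 h at 37 C/5% CO2, dye-loaded 1 h at 37 C; compounds in DMSO added by pin tool (agonist mode). Intracellular calcium flux read as kinetic fluorescence on FDSS over 2 min at 1 s intervals.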

[9] = target: Muscarinic acetylcholine receptor M1 (Homo sapiens) (UniProt P11229); assay: Cholinergic receptor muscarinic 1 (CHRM1) small molecule antagonists, cell-based qHTS assay (AID 1963588); also: nearly all actives have a fitted effect of over 40% in size; also: potency is read from the fitted curve at half-maximal effect
Sequence of Muscarinic acetylcholine receptor M1 (Homo sapiens) (P11229 whole entry, looked up): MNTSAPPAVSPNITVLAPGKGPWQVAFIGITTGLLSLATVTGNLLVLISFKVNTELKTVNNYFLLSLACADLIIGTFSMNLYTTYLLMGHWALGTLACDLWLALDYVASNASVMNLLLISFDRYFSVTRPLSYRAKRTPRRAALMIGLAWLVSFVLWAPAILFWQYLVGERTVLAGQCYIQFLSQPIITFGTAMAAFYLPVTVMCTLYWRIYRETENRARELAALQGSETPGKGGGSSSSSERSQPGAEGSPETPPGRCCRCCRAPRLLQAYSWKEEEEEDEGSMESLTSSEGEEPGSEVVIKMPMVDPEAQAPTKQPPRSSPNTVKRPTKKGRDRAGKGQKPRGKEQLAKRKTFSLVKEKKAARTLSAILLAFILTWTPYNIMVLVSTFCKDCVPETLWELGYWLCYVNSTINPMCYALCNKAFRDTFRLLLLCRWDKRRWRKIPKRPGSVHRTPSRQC
How it was run: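 Compounds were tested at 15 concentrations in three independent runs. Dye-loaded CHRM1-CHO cells were exposed 5 min at room temperature before stimulation by acetylcholine added at 50nM. Intracellular calcium was read kinetically on FDSS for 3 min.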

[10] = target: Muscarinic acetylcholine receptor M1 (Homo sapiens) (UniProt P11229); assay: Cholinergic receptor muscarinic 1 (CHRM1) small molecule agonists, cell-based qHTS assay (AID 1963589); also: nearly all actives have a fitted effect of over 35% in size
How it was run: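 Cells were plated and incubated 18 h at 37 C/5% CO2, loaded with calcium dye for 1 h at 37 C, then treated with compounds in DMSO. Fluorescence was recorded kinetically at 1 sec intervals.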

[11] = target: Beta-2 adrenergic receptor (Homo sapiens) (UniProt P07550); assay: Adrenergic beta2 receptor (ADRB2) small molecule antagonists, cell-based qHTS assay (AID 1963592); also: nearly all actives have a fitted effect of over 50% in size; also: potency is read from the fitted curve at half-maximal effect
Sequence of Beta-2 adrenergic receptor (Homo sapiens) (P07550 whole entry, looked up): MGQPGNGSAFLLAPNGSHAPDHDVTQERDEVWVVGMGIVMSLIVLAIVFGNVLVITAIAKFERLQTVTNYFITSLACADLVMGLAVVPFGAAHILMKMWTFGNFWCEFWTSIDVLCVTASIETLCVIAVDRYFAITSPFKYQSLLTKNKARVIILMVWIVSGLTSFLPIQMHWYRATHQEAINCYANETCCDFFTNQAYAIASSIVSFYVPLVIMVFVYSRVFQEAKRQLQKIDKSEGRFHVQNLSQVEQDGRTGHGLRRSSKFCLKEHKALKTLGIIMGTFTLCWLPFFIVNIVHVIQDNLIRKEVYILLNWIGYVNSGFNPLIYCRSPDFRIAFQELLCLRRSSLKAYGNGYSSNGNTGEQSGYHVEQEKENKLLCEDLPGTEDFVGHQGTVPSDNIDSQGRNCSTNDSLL
How it was run: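 Assay format: CHO-ADRB2 cells, 18-20hr seeding at 37C/5% CO2, then compound plus 1nM isoproterenol agonist mix for 0.5hr RT. Homogeneous time-resolved fluorescence cAMP detection after 1hr, expressed as 665/615 nm ratio.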

[12] = target: D(2) dopamine receptor (Homo sapiens) (UniProt P14416); assay: Dopamine D2 receptor (DRD2) small molecule agonists, cell-based qHTS assay (AID 1963594); also: nearly all actives have a fitted effect of over 35% in size; also: potency is read from the fitted curve at half-maximal effect
Sequence of D(2) dopamine receptor (Homo sapiens) (P14416 whole entry, looked up): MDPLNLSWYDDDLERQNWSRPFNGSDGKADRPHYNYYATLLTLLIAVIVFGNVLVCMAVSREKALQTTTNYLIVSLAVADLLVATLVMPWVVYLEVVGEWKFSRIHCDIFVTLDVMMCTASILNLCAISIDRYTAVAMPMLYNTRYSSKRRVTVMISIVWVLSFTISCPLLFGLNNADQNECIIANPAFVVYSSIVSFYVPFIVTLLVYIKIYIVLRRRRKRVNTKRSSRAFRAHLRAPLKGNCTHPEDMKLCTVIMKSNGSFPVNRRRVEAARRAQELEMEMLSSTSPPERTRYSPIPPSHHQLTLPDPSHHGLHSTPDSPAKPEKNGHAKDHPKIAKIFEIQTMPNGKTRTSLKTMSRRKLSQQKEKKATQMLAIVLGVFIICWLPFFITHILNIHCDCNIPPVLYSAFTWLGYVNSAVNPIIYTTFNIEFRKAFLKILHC
How it was run: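 HEK293 cells stably expressing DRD2 were cultured 24 h at 37 C, then given Ro20-1724 (0.1 mM final) and compounds for 10 min at room temperature. NKH477 (200nM) was then added for 30 min. cAMP was read by HTRF.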

[13] = target: D(2) dopamine receptor (Homo sapiens) (UniProt P14416); assay: Dopamine D2 receptor (DRD2) small molecule antagonists, cell-based qHTS assay (AID 1963595; active = well fitted inhibition curve with a large enough effect in the signal ratio in the repeat runs, with a control signal flat; the % refers to the signal ratio; also: potency is read from the fitted curve at half-maximal effect)
How it was run: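 Antagonist mode in DRD2-HEK293 cells: after compound addition with 0.1 mM Ro20-1724, cells received quinpirole (12 nM) and NKH477 (200 nM) for 30 min at room temperature; HTRF cAMP read after 1 h detection.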

[14] = G protein-coupled receptor (GPCR) small molecule agonists, calcium flux assay: HEK293 wild type cell line counter screen (AID 1920065); also: potency is read from the fitted curve at half-maximal effect
How it was run: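 Seed cells, incubate 18 h (37 C, 5% CO2); add calcium dye, 1 h at 37 C; pin-transfer compounds, ATP control or DMSO; read fluorescence 480/540 nm each second for 3 min.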

[15] = p53 small molecule agonists, cell-based qHTS assay with human liver microsomes (AID 1963577); also: potency is read from the fitted curve at half-maximal effect;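 as to activation: p53 response element beta-lactamase reporter cells with liver microsomes plus NADPH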
How it was run: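 Steps: plate p53RE-bla cells, incubate 5 h at 37 C; add compound in DMSO; add microsomes (0.5 mg/mL final) and NADPH (0.5 mg/mL final); incubate 16 h at 37 C; add LiveBLAzer, 2 h RT; read fluorescence.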

[16] = p53 small molecule agonists, cell-based qHTS assay with rat liver microsomes (AID 1963578)
How it was run: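 Metabolic activation is supplied by rat liver microsomes with NADPH (each 0.5 mg/mL final). p53RE-bla cells incubate with compound 16 h at 37 C; reporter activity is measured by LiveBLAzer fluorescence.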

[17] = p53 small molecule agonists, cell-based qHTS assay: qHTS cell viability counter screen (AID 1963581); also: nearly all actives have a fitted effect of over 45% in size; also: potency is read from the fitted curve at half-maximal effect
How it was run: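 Viability was counter-screened in parallel with the p53 agonist reporter by measuring intracellular ATP luminescence in the same HCT-116 p53RE-bla wells after 16 h compound treatment at 37 C.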

[18] = p53 small molecule agonists, cell-based qHTS assay (AID 1963582; active = well fitted activation curve with a large enough effect in the signal ratio in the repeat runs, not every such curve was filed as active; the % refers to the signal ratio)
How it was run: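 Cells carrying a p53-responsive bla reporter are treated with test compounds for 16 h at 37 C; beta-lactamase activity is then detected with LiveBLAzer B/G FRET substrate after 2 h at room temperature.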

[19] = cAMP Responsive Elements (CRE) small molecule agonists, cell-based qHTS assay (AID 1963590)
How it was run: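 Cells carrying a CRE-driven beta-lactamase reporter (HEK 293T) are seeded, incubated overnight (18 h), and treated with test compounds for 3 h at 37 C; reporter activity is then detected with a FRET substrate after 2 h at room temperature.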

[20] = cAMP Responsive Elements (CRE) small molecule antagonists, cell-based qHTS assay (AID 1963591; active = well fitted inhibition curve with a large enough effect in the signal ratio in the repeat runs, not every such curve was filed as active; the % refers to the signal ratio; also: potency is read from the fitted curve at half-maximal effect)
How it was run: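 Cells (CRE-bla HEK 293T, DMEM with 10% dialyzed FBS and 25 mM HEPES) are seeded and incubated 18 h. Compounds are added with NKH477 agonist at 0.25 uM final for 3 h, then FRET substrate for 2 h.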

Measured: Potency

CC(C)(C)c1cc([N+](=O)[O-])cc([N+](=O)[O-])c1O
active: [1] 13.6 µM | [2] 30.5 µM | [3] 38.8 µM
not listed: [14] | [15] | [16] | [17] | [18] | [19] | [20]
inactive: all other assays above

CC(C)NCC(O)c1ccc([N+](=O)[O-])cc1 (stereo not drawn)
active: [11] 5.96 µM
not listed: [4] | [12]
inactive: all other assays above

Cc1cc2c3c(c1)C(c1ccccc1)=N[C@@H](NC(=O)c1ccncc1)C(=O)N3CC2
not listed: [4] | [5] | [11] | [12] | [15] | [17] | [19] | [20]
inactive: all other assays above

CCOP(=S)(OCC)SCS(=O)(=O)CC
active: [15] 1.62 µM
not listed: [4] | [16]
inactive: all other assays above

CS(=O)(=O)c1ccc(C(=O)C2C(=O)CCCC2=O)c([N+](=O)[O-])c1
inactive: [1] | [2] | [3] | [14] | [16] | [5] | [17] | [7] | [8] | [11] | [13]

COc1ccc2[nH]cc(CCN(C(C)C)C(C)C)c2c1
not listed: [3] | [7] | [8] | [10] | [17] | [20]
inactive: all other assays above

CCCCCCCCCC[N+](C)(C)CCCCCCCCCC
active: [1] 27.3 µM | [6] 45.8 µM | [9] 10.6 µM | [20] 43.3 µM | [13] 27.3 µM
inactive: [2] | [4] | [14] | [15] | [16] | [7] | [10] | [12]

c1ccc(C2CC2)c(OCC2=NCCN2)c1
active: [13] 8.41 µM
not listed: [3] | [8] | [19] | [20]
inactive: all other assays above

CCOC(=O)NC(C)(C)Cc1ccc(Cl)cc1
not listed: [3] | [17] | [20]
inactive: all other assays above

Nc1ccc([N+](=O)[O-])cc1
inactive: [4] | [14] | [15] | [16] | [9] | [10] | [11] | [13]
active: [1] 61.1 µM | [2] 24.3 µM | [17] 8.39 µM

O=S(=O)(C(Cl)(Cl)Cl)C(Cl)(Cl)Cl
active: [1] 24.3 µM | [2] 8.63 µM | [8] 49 µM
not listed: [3] | [6] | [7] | [12] | [17] | [18] | [19]
inactive: all other assays above

CC(C)(C)NC[C@H](O)c1ccc(O)cc1Cl
active: [13] 0.0841 µM
not listed: [3] | [7] | [11] | [12] | [17] | [19]
inactive: all other assays above

CC(C)=CCOc1c2occc2cc2ccc(=O)oc12
not listed: [3] | [19]
inactive: all other assays above

c1cc[c]([Sb]([c]2ccccc2)[c]2ccccc2)cc1
active: [2] 12.2 µM
not listed: [3] | [11] | [13] | [17] | [18] | [19] | [20]
inactive: all other assays above

CCC[CH2][Sn]([CH2]CCC)([CH2]CCC)[CH2]CCC
inactive: [4] | [14] | [15] | [16] | [6] | [7] | [9] | [10]
active: [1] 12.2 µM | [2] 15.4 µM | [17] 40.8 µM | [11] 48.6 µM | [13] 38.6 µM

CC(C)N(CCC(C(N)=O)(c1ccccc1)c1ccccn1)C(C)C (stereo not drawn)
active: [9] 2.05 µM | [12] 11.4 µM
not listed: [4] | [15] | [16] | [17] | [18]
inactive: all other assays above

N#Cc1c(-c2ccc(Cl)cc2)[nH]c(C(F)(F)F)c1Br
inactive: [4] | [15] | [16] | [5] | [17] | [8] | [10] | [12] | [13]
active: [1] 10.9 µM | [2] 9.69 µM | [14] 2.45 µM | [9] 16.8 µM

CC(=O)O[C@H]1CC[C@@]2(C)C(=CC[C@@H]3[C@@H]2CC[C@]2(C)C(=O)CC[C@@H]32)C1
not listed: [3] | [19] | [20]
inactive: all other assays above

O=[N+]([O-])c1ccc(CCl)cc1
active: [2] 60.1 µM
not listed: [3] | [6] | [7] | [11]
inactive: all other assays above

N#CCc1ccc(Cl)cc1
not listed: [3] | [6] | [12]
inactive: all other assays above

COC12CC[C@@]3(C[C@@H]1C(C)(O)C(C)(C)C)[C@H]1Cc4ccc(O)c5c4[C@@]3(CCN1CC1CC1)[C@H]2O5 (stereo partly drawn)
active: [1] 30.4 µM | [9] 33.2 µM
inactive: [2] | [4] | [14] | [15] | [16] | [17] | [10] | [11] | [12]

[Cl][Hg][c]1ccccc1
active: [1] 2.73 µM | [2] 0.969 µM | [5] 4.58 µM | [6] 8.14 µM | [17] 2.89 µM | [8] 49 µM
inactive: [4] | [14] | [15] | [16] | [7] | [9]

COC(=O)C(c1ccccc1)C1CCCCN1 (stereo not drawn)
active: [9] 26.6 µM
not listed: [3] | [8] | [13]
inactive: all other assays above

O=C1CN=C(c2ccccc2)c2cc([N+](=O)[O-])ccc2N1
inactive: [1] | [2] | [3] | [14] | [5] | [6] | [19] | [20] | [11] | [12] | [13]

Reference: PubChem BioAssay (Tox21)
